Reference: PubChem BioAssay
A number with no mark means an inactive call. How the calls were made is not given here.

Each compound was assayed against Pantothenate synthetase (Mycobacterium tuberculosis (strain ATCC 25618 / H37Rv)) (UniProt P9WIL5) (assay: Coupled enzyme confirmation of inhibitors against recombinant Mtb PanC (AID 375;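 further: 0% = full reaction with vehicle and 100% = no enzyme background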)). Conditions: coupled enzyme assay; at 10 µM, hits give high values.
Chain of Pantothenate synthetase (Mycobacterium tuberculosis (strain ATCC 25618 / H37Rv)) (P9WIL5 whole entry, looked up): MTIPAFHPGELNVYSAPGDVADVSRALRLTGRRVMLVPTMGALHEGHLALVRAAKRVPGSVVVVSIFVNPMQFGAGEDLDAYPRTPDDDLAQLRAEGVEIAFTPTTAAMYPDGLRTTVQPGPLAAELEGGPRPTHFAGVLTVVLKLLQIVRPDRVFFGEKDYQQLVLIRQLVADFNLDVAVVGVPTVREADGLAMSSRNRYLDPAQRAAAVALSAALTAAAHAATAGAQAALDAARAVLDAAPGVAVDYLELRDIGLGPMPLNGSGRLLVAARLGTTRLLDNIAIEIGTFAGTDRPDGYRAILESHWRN
`Cc1ccc(SCc2[nH]nc3c2C(c2ccc(C)o2)C(C#N)=C(N)O3)cc1` (stereo not given) was tested, and the inhibition was 3%. `CCC(=O)Oc1ccc(C(CC)C(CC)c2ccc(OC(=O)CC)cc2)cc1` (stereo not given) was tested, and the inhibition was 0%. `CCN(CC)S(=O)(=O)c1ccc(Br)c(OC)c1` was tested, and the inhibition was 0%. `Cc1ccc2c(c1)c1c3n2CC(=C2C(=O)OC(C)(C)OC2=O)NC3CCC1` (stereo not given) was tested, and the inhibition was 6%. Compound `CCOC(=O)c1cc(CC)sc1NC(=O)COC` has an inhibition of 7%. Work on `CC(=O)NC1=NC(=O)/C(=C/N2CCCCC2)S1` yielded an inhibition of 8%. `Cc1nc2sc3c(c2c(=O)o1)CCC3` was tested, and the inhibition was 2%. With `CCC(=O)Nc1ccc(NC(=O)CSc2nnnn2C(C)C)cc1` the inhibition was 0%. `CC(=O)OCC(=O)[C@@]1(OC(C)=O)[C@@H](C)C[C@H]2[C@@H]3C[C@H](F)C4=CC(=O)C=C[C@]4(C)[C@@]3(F)[C@@H](O)C[C@@]21C` was tested, and the inhibition was 0%. `COc1ccc(C/C(O)=C(\C#N)c2nc3ccccc3s2)cc1` showed an inhibition of 4%. Compound `COC(=O)c1cc(OC)c(OCc2cc(C(=O)OC)oc2C)c(OC)c1` has an inhibition of 2%. `CN(CCNC(=O)c1ccc(N2CCCC2=O)cc1)CCc1ccccc1` gave an inhibition of 0%. `Cc1ccccc1Cn1cc(/C=N/n2cnnc2)c2ccccc21` gave an inhibition of 0%. Work on `O=C1C2C3C=CC(C3)C2C(=O)N1c1cccc(N2C(=O)C3C4C=CC(C4)C3C2=O)n1` (stereo not given) yielded an inhibition of 0%. With `CC(=O)N1C(=O)C2(Nc3ccccc3N2)c2ccccc21` the inhibition was 1%. For `CCOc1ccc(N(CC(=O)NCC2CCCO2)S(=O)(=O)c2ccc(OC)c(OC)c2)cc1` (stereo not given), the inhibition was 0%. `Cc1ncc(CSc2nc3ccccc3[nH]2)c(N)n1` gave an inhibition of 5%. In the case of `CCN(CC)CCOC(=O)C1(c2ccc(OC)c(OC)c2)CCCC1`, the inhibition is reported as 12%. Compound `CCc1ccccc1N1C(=O)C2CC(C)=C(C)CC2C1=O` (stereo not given) has an inhibition of 0%. In the case of `C=CCNC(=O)CN(c1cccc(Br)c1)S(C)(=O)=O`, the inhibition is reported as 0%. `CC1(C)Cc2c(c(-c3ccccc3)nc(N3CCCC3)c2C(N)=O)CO1` was tested, and the inhibition was 4%. `CCC(c1c(C)n(C)n(-c2ccccc2)c1=O)c1c(C)n(C)n(-c2ccccc2)c1=O` gave an inhibition of 1%. `CN1CCN(CCCNC(=O)C2CC(=O)N(C3CCCCC3)C2)CC1` (stereo not given) gave an inhibition of 4%. With `O=C1CC(c2ccco2)CC(O)=C1C=NCCN1CCNCC1` (stereo not given) the inhibition was 0%. `COc1ccc(C)cc1NC(=O)CN(Cc1nnc(-c2ccc(Cl)cc2)o1)C1CCCC1` gave an inhibition of 0%. `CCOc1ccccc1N(CC(=O)N1CCOCC1)S(=O)(=O)c1ccccc1` gave an inhibition of 0%. `Cc1cc(NC(=O)CSc2nc(C3CCCCC3)nc3ccccc23)no1` showed an inhibition of 0%. Compound `COc1ccc(C(O)Cn2c(=N)n(CCCN(C)C)c3ccccc32)cc1` (stereo not given) has an inhibition of 0%. Work on `Cc1cc(C)nc(N2CCCC(C(=O)Nc3ccc4c(c3)OCO4)C2)n1` (stereo not given) yielded an inhibition of 0%. For `C=CCn1c(Cc2cccs2)nnc1SCC(=O)Nc1ccc(OC)c(OC)c1`, the inhibition was 0%. In the case of `CCOc1ccccc1CN(Cc1ccco1)S(=O)(=O)c1ccc(-n2cnnn2)c(OC)c1`, the inhibition is reported as 8%. With `Nc1ccc2[nH]ncc2c1` the inhibition was 0%. Compound `Cc1c(C)n(C)c2ccc(C(=O)NCc3cccs3)cc12` has an inhibition of 0%. With `COc1ccc(OC)c(C2=NOC(C(=O)NCCN3CCOCC3)C2)c1` (stereo not given) the inhibition was 0%. Compound `O=C(Nc1nncs1)c1ccccc1NS(=O)(=O)c1cccs1` has an inhibition of 0%. `O=C(NCc1cccs1)C(Cc1ccccc1)n1cccc1` (stereo not given) gave an inhibition of 0%. `CC1(C)SC2[C@H](NC(=O)C(NC(=O)N3CCNC3=O)c3ccccc3)C(=O)N2C1C(=O)O` (stereo not given in full) gave an inhibition of 0%. `CC(c1nnc(SCC(=O)Nc2sccc2C#N)n1-c1ccc(Cl)cc1)N(C)C` (stereo not given) showed an inhibition of 0%. `CCOC(=O)c1cccc(NC(=O)C2CCN(S(=O)(=O)c3cccs3)CC2)c1` was tested, and the inhibition was 0%. In the case of `C=CCn1c(SCC(=O)Nc2cccc(OC)c2)nnc1-c1cccnc1`, the inhibition is reported as 0%.
